Measured values: paper PMC7862700, “An all-to-all approach to the identification of sequence-specific readers for epigenetic DNA modifications on cytosine”

Columns and labels:
Test in all cases: DAPPL (digital affinity profiling via proximity ligation, sequencing); 10 mM Tris-HCl pH 7.5, 50 mM NaCl, 1 mM DTT, 4% glycerol, room temperature, 30 min; GST-TFs on glutathione beads, 16-mer random dsDNA library, 0.1% formaldehyde crosslink after washing; high values mean tight binding
FEV = target: T1, FEV (Homo sapiens, UniProt Q99581 1-238); conditions: protein: recombinant; tags: N-terminal GST; dsDNA, one strand shown
T1 sequence: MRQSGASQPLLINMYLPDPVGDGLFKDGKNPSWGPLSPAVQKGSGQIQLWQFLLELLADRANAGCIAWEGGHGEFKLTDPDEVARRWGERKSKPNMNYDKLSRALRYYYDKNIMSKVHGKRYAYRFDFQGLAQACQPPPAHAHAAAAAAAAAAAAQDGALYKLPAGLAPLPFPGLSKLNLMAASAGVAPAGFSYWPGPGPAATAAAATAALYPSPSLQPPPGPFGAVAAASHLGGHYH
In short: (§1)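 In yeast, human transcription factors were expressed with a GST fusion, then pulled down on glutathione beads and given DNA barcodes. Pooled with a tag-only sample, they were exposed to 200 nmole of a 16-mer random double-stranded DNA library (Tris/NaCl/DTT/glycerol buffer, room temperature, 30 min), washed, crosslinked with 0.1% formaldehyde, proximity-ligated using BsaI/T4 ligase for 1 h at 37 °C, PCR-amplified and read on an Illumina NextSeq500. Each hexamer's frequency of reads for a factor, divided by the matching frequency for the tag-only sample, gives the binding signal.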

ETV5 = ETV5 (Homo sapiens, UniProt P41161 1-510); conditions: protein: recombinant; tags: N-terminal GST; dsDNA, one strand shown
ETV5, sequence (P41161 whole entry): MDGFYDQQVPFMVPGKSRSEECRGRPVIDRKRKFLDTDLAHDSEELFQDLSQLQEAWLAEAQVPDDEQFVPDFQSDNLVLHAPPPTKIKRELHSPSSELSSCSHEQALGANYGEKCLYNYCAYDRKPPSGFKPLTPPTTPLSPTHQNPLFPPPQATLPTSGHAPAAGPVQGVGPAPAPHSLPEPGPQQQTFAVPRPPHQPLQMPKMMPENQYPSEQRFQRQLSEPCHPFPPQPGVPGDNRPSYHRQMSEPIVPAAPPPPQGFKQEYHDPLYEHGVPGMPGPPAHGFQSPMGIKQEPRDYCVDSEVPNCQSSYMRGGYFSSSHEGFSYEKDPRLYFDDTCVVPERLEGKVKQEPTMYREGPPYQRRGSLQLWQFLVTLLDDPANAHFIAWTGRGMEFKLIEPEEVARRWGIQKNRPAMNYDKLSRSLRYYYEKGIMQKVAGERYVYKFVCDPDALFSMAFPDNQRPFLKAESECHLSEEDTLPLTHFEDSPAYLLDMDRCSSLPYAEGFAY
In short: as §1

HSF1 = HSF1 (Homo sapiens, UniProt Q00613 1-529); conditions: protein: recombinant; tags: N-terminal GST; chain copies: 3; dsDNA, one strand shown
HSF1, sequence (Q00613 whole entry): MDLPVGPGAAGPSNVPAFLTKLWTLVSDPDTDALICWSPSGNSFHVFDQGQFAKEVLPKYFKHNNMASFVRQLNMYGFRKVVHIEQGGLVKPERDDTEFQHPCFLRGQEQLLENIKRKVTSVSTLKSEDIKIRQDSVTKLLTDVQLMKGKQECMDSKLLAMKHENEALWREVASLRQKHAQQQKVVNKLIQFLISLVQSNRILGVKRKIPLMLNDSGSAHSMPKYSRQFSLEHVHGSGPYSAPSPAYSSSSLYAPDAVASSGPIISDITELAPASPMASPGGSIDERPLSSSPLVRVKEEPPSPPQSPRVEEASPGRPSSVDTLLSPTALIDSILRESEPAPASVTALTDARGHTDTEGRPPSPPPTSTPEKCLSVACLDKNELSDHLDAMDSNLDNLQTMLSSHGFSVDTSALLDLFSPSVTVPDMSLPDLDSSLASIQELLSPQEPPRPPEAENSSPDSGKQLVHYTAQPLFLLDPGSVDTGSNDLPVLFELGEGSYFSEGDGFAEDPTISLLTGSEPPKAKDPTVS
In short: as §1

SPIC = target: T2, SPIC (Homo sapiens, UniProt Q8N5J4 1-248); conditions: protein: recombinant; tags: N-terminal GST; dsDNA, one strand shown
T2 sequence: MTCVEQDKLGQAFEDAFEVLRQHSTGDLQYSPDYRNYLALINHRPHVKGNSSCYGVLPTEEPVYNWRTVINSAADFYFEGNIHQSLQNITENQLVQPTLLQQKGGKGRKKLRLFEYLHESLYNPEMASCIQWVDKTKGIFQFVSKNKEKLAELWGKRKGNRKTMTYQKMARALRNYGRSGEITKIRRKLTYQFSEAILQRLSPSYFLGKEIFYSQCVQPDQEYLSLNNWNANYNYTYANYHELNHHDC
In short: as §1

ELF4 = ELF4 (Homo sapiens, UniProt Q99607 1-663); conditions: protein: recombinant; tags: N-terminal GST; dsDNA, one strand shown
ELF4, sequence (Q99607 whole entry): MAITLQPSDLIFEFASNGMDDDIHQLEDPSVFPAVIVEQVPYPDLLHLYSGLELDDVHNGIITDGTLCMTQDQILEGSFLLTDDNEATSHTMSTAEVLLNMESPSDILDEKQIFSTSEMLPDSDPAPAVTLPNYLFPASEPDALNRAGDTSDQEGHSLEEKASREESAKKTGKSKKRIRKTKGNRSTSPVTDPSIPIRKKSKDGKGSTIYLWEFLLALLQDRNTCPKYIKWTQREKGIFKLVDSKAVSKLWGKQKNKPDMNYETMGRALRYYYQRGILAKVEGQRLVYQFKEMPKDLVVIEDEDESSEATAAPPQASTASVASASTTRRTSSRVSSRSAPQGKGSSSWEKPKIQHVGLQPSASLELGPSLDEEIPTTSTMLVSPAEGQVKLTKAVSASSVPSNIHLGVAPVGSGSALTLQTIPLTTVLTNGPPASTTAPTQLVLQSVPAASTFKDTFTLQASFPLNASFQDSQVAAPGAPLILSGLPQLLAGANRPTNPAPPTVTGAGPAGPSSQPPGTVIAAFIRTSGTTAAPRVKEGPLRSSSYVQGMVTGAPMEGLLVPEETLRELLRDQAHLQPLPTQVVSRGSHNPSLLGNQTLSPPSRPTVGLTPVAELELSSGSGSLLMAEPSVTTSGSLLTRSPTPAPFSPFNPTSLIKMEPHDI
In short: as §1

ELK4 = target: T3, ELK4 (Homo sapiens, UniProt P28324-2 1-405); conditions: protein: recombinant; tags: N-terminal GST; dsDNA, one strand shown
T3 sequence: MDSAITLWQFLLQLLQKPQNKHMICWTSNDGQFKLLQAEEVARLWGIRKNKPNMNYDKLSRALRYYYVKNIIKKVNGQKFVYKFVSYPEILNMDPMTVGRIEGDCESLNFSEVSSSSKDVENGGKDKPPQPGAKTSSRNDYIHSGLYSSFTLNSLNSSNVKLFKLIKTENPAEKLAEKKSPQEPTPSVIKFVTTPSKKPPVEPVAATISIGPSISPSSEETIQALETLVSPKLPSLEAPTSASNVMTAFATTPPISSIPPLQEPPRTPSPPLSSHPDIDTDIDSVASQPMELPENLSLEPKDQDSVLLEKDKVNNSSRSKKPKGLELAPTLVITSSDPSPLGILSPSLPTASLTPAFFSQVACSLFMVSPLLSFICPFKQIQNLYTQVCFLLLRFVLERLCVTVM
In short: as §1

ETV2 = target: T4, ETV2 (Homo sapiens, UniProt O00321 1-342); conditions: protein: recombinant; tags: N-terminal GST; dsDNA, one strand shown
T4 sequence: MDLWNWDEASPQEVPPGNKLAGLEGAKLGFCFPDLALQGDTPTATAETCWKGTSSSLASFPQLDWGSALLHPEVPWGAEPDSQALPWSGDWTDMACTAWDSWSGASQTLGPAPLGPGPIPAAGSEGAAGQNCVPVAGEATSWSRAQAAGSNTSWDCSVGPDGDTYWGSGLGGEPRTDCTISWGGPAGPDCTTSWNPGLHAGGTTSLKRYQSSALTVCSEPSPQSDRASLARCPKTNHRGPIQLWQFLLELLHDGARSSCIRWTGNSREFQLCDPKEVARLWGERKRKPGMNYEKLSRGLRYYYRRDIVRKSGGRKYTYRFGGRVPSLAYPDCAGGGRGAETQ
In short: as §1

ELF3 = target: T5, ELF3 (Homo sapiens, UniProt P78545 1-371); conditions: protein: recombinant; tags: N-terminal GST; dsDNA, one strand shown
T5 sequence: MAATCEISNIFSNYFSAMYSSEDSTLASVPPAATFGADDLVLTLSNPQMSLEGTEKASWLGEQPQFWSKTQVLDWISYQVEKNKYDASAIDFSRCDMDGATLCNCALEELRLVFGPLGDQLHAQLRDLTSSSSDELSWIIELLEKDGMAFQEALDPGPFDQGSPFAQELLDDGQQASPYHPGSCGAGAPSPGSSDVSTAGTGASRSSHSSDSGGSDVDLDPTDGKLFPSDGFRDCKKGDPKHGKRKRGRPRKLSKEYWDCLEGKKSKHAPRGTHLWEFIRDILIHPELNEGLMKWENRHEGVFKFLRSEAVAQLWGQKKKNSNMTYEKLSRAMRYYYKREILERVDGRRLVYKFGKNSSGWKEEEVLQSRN
In short: as §1

CRX = CRX (Homo sapiens, UniProt O43186 1-299); conditions: protein: recombinant; tags: N-terminal GST; dsDNA, one strand shown
CRX, sequence (O43186 whole entry): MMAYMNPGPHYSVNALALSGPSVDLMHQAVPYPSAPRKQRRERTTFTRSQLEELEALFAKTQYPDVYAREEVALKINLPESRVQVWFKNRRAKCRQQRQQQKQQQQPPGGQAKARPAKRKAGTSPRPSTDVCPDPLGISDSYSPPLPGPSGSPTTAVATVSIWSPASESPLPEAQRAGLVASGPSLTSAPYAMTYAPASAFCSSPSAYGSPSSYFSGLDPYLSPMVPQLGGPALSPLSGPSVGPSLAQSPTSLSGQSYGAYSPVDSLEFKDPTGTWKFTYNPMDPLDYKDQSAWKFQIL
In short: as §1

ETV1 = ETV1 (Homo sapiens, UniProt P50549 1-477); conditions: protein: recombinant; tags: N-terminal GST; dsDNA, one strand shown
ETV1, sequence (P50549 whole entry): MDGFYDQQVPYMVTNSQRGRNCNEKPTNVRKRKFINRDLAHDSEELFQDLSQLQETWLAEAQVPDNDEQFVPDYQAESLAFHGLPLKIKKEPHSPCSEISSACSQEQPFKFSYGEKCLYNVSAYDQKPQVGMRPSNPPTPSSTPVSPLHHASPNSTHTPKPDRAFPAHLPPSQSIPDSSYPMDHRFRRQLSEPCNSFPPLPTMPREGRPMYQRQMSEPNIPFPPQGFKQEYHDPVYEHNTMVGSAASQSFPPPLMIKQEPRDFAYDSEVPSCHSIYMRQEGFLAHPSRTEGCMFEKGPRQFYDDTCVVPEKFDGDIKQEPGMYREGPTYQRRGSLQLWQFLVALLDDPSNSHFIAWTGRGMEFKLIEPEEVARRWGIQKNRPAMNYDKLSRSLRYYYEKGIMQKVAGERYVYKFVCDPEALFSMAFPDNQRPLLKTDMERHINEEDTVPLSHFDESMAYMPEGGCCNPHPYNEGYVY
In short: as §1

ERF = target: T6, ERF (Homo sapiens, UniProt P50548 1-548); conditions: protein: recombinant; tags: N-terminal GST; dsDNA, one strand shown
T6 sequence: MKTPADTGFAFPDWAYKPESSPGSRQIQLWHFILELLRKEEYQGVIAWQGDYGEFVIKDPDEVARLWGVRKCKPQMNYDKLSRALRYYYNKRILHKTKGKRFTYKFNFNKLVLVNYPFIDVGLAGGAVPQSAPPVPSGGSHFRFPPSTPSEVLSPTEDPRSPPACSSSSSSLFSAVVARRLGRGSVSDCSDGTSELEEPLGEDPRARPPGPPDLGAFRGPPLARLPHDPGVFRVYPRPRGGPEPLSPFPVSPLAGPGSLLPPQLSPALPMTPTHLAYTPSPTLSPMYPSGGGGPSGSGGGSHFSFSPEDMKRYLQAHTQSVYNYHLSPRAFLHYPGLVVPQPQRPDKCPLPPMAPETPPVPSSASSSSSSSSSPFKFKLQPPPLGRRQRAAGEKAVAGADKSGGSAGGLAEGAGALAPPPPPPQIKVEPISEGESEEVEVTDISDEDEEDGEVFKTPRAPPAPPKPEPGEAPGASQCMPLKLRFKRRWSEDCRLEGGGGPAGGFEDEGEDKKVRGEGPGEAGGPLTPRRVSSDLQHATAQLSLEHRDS
In short: as §1

ETV3L = target: T7, ETV3L (Homo sapiens, UniProt Q6ZN32 1-361); conditions: protein: recombinant; tags: N-terminal GST; dsDNA, one strand shown
T7 sequence: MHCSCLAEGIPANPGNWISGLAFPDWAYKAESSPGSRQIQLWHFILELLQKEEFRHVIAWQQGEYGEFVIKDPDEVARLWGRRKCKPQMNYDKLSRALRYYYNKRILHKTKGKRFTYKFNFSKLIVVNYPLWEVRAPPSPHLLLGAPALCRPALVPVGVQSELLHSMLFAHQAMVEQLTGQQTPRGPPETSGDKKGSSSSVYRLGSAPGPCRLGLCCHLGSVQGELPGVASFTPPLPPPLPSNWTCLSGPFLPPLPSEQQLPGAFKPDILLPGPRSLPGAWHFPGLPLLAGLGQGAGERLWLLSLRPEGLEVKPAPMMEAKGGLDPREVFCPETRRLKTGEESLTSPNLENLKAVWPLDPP
In short: as §1

ETS2 = target: T8, ETS2 (Homo sapiens, UniProt P15036 1-469); conditions: protein: recombinant; tags: N-terminal GST; dsDNA, one strand shown
T8 sequence: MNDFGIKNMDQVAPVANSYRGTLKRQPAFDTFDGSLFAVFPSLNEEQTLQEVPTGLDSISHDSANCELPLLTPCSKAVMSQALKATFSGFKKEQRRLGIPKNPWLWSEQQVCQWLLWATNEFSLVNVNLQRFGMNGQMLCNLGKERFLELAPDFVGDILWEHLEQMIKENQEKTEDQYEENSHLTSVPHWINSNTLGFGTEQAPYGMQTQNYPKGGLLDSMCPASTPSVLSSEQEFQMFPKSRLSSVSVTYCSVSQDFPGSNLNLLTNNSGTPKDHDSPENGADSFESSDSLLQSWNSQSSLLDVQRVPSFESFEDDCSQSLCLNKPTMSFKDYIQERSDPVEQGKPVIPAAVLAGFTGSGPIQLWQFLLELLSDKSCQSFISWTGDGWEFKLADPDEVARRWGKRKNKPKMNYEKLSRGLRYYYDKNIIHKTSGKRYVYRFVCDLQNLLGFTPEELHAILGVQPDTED
In short: as §1

SPDEF = target: T9, SPDEF (Homo sapiens, UniProt O95238 1-335); conditions: protein: recombinant; tags: N-terminal GST; dsDNA, one strand shown
T9 sequence: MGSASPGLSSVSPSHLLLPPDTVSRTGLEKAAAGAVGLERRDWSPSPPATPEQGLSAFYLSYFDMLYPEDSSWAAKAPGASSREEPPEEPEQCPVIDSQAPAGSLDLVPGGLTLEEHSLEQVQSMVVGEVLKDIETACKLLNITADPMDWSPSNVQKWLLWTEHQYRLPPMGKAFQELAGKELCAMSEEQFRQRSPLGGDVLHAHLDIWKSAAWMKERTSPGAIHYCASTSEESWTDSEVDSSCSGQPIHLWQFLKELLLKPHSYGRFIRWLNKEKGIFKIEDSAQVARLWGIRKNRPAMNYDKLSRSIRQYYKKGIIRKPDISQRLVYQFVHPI
In short: as §1

ETV7 = target: T10, ETV7 (Homo sapiens, UniProt Q9Y603 1-341); conditions: protein: recombinant; tags: N-terminal GST; dsDNA, one strand shown
T10 sequence: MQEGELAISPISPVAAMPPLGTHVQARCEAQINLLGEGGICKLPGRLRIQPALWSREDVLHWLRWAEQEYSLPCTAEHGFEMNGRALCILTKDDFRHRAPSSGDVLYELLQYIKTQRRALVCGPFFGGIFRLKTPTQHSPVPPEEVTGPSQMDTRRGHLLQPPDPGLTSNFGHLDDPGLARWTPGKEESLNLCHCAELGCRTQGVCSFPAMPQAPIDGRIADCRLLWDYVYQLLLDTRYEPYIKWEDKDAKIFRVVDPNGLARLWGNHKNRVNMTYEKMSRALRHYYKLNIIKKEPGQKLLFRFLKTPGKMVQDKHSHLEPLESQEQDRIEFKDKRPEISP
In short: as §1

ELF5 = target: T11, ELF5 (Homo sapiens, UniProt Q9UKW6-2 1-255); conditions: protein: recombinant; tags: N-terminal GST; dsDNA, one strand shown
T11 sequence: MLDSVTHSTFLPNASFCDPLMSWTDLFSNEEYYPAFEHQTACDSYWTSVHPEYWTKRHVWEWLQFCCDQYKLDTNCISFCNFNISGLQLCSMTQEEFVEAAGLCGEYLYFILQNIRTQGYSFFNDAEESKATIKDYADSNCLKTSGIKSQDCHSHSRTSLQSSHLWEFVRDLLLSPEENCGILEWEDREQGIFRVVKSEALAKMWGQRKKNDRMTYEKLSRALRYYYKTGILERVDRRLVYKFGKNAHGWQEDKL
In short: as §1

ETV3 = target: T12, ETV3 (Homo sapiens, UniProt P41162-2 1-143); conditions: protein: recombinant; tags: N-terminal GST; dsDNA, one strand shown
T12 sequence: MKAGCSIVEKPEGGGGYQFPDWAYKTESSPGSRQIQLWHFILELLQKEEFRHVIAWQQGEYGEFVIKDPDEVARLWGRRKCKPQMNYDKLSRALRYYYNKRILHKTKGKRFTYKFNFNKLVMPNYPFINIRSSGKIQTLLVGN
In short: as §1

ETV6 = ETV6 (Homo sapiens, UniProt P41212 1-452); conditions: protein: recombinant; tags: N-terminal GST; dsDNA, one strand shown
ETV6, sequence (P41212 whole entry): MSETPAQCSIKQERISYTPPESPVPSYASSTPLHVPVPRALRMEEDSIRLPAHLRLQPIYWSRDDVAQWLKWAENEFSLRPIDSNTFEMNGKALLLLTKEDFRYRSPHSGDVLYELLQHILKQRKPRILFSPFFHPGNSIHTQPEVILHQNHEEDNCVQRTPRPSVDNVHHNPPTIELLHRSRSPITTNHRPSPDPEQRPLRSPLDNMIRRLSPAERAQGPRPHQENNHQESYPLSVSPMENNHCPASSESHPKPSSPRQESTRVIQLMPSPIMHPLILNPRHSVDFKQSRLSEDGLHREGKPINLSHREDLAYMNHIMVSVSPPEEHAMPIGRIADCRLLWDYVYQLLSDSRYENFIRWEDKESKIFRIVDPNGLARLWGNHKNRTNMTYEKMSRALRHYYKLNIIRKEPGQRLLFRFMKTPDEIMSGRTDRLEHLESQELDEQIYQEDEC
In short: as §1

In the case of AGAAAT, the binding signal (FEV) is reported as 1.12 fold enrichment (6-mer frequency, TF over GST control), the binding signal (ETV5) is reported as 1.17 fold enrichment (6-mer frequency, TF over GST control) and the binding signal (HSF1) is reported as 2.04 fold enrichment (6-mer frequency, TF over GST control). The binding signal (SPIC) was 1.22 fold enrichment (6-mer frequency, TF over GST control), the binding signal (ELF4) was 1.15 fold enrichment (6-mer frequency, TF over GST control) and the binding signal (ELK4) was 1.03 fold enrichment (6-mer frequency, TF over GST control). The binding signal (ETV2) was 1.19 fold enrichment (6-mer frequency, TF over GST control), the binding signal (ELF3) was 1.2 fold enrichment (6-mer frequency, TF over GST control) and the binding signal (CRX) was 1.35 fold enrichment (6-mer frequency, TF over GST control). The binding signal (ETV1) was 1.13 fold enrichment (6-mer frequency, TF over GST control), the binding signal (ERF) was 1.13 fold enrichment (6-mer frequency, TF over GST control) and the binding signal (ETV3L) was 1.17 fold enrichment (6-mer frequency, TF over GST control). For the same sequence, the binding signal (ETS2) was 1.21 fold enrichment (6-mer frequency, TF over GST control), the binding signal (SPDEF) was 1.03 fold enrichment (6-mer frequency, TF over GST control) and the binding signal (ETV7) was 1.21 fold enrichment (6-mer frequency, TF over GST control). The binding signal (ELF5) was 1.15 fold enrichment (6-mer frequency, TF over GST control), the binding signal (ETV3) was 1.09 fold enrichment (6-mer frequency, TF over GST control) and the binding signal (ETV6) was 1.18 fold enrichment (6-mer frequency, TF over GST control).
